Data: the supplement of paper PMC11732987, “Enantioselective OTUD7B fragment discovery through chemoproteomics screening and high-throughput optimisation” (Communications Chemistry, 2025)

Experiments:
Assay in all cases: log2 ratio of Biotin-Ahx-Ub-VS probe labelling (compound/DMSO); higher = less target engagement, active = hit call of the paper (q ≤ 0.05, log2 ratio ≤ -1)
Conditions in all cases: treatment time: 3 h
[1] = compound: CCC1N(CCc2sccc12)C(=O)CCl
Summary of the method: (§1)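 DUBs in HEK293T lysate were labelled with Biotin-Ahx-Ub-VS (0.5 µM final, 1 h) after a 3 h treatment with compound at 50 or 200 µM or with DMSO, done in triplicate on 495 µg of lysate per sample. NeutrAvidin-enriched proteins were digested with LysC and trypsin and run by diaPASEF LC-MS/MS. Median-normalised label-free quantities gave average base-two log ratios of compound to DMSO by unpaired t-test, restricted to proteins with at least 2 unique peptides.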

[2] = compound: CN1c2ccccc2C(CS1(=O)=O)NC(=O)CCl
Summary of the method: as §1

[3] = compound: Cl.ClCC(=O)N1CCc2ncncc2C1
Summary of the method: as §1

[4] = compound: Cl.Cn1ncc2C(CCCc12)NC(=O)CCl
Summary of the method: as §1

[5] = compound: ClCC(=O)NC1CCOc2ccccc12
Summary of the method: as §1

[6] = compound: ClCC(=O)NC1CCCc2ccccc12
Summary of the method: (§2)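 The values are mean compound-versus-vehicle ratios derived by unpaired t-test. For 3 h, triplicate HEK293T lysate samples (495 µg each) were treated with compound at a series of concentrations or with vehicle, after which Biotin-Ahx-Ub-VS was added to 0.5 µM final for 1 h. Labelled deubiquitinases were enriched with NeutrAvidin, digested with LysC and trypsin, and analysed by diaPASEF LC-MS/MS. Ratios are log2 values from global-median-normalised Spectronaut label-free quantities, using proteins with two or more unique peptides.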

[7] = compound: ClCC(=O)N[C@@H]1CCCc2ccccc12
Summary of the method: as §2

[8] = compound: ClCC(=O)N[C@H]1CCCc2ccccc12
Summary of the method: as §2

[9] = compound: CCC1N(CCc2cc(OC)c(Cl)cc12)C(=O)CCl
Summary of the method: as §1

[10] = compound: CCCC1N(CCc2cc(OC)c(OC)cc12)C(=O)CCl
Summary of the method: as §1

Measured: log2 ratio of Biotin-Ahx-Ub-VS probe labelling

USP46 (UniProt P62068)
UniProt P62068, sequence (P62068 whole entry): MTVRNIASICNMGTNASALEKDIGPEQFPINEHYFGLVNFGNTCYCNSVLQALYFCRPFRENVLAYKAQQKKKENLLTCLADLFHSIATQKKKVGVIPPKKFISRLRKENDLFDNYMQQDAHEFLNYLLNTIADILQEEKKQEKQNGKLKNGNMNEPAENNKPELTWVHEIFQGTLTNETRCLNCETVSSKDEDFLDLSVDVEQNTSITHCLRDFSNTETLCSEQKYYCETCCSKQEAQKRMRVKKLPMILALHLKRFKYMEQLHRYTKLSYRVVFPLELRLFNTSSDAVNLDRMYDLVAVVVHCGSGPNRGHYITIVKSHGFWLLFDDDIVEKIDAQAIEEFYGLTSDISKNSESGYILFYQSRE
inactive: [1]; compound concentration: 50uM 0.00875 | [1]; compound concentration: 200uM -0.386 | [2]; compound concentration: 50uM -0.283 | [2]; compound concentration: 200uM -0.392 | [3]; compound concentration: 50uM -0.496 | [3]; compound concentration: 200uM -0.363 | [4]; compound concentration: 50uM 0.0697 | [4]; compound concentration: 200uM -0.0122 | [5]; compound concentration: 50uM -0.118 | [5]; compound concentration: 200uM -0.18 | [6]; compound concentration: 0.78uM -0.00158 | [6]; compound concentration: 1.56uM -0.0881 | [6]; compound concentration: 3.13uM -0.475 | [6]; compound concentration: 6.25uM -0.276 | [6]; compound concentration: 12.5uM -0.393 | [6]; compound concentration: 25uM -0.421 | [6]; compound concentration: 50uM -0.311 | [6]; compound concentration: 100uM 0.116 | [6]; compound concentration: 200uM -0.326 | [7]; compound concentration: 0.78uM -0.158 | [7]; compound concentration: 1.56uM -0.00787 | [7]; compound concentration: 3.13uM 0.116 | [7]; compound concentration: 6.25uM 0.0618 | [7]; compound concentration: 12.5uM 0.00378 | [7]; compound concentration: 25uM -0.153 | [7]; compound concentration: 50uM -0.14 | [7]; compound concentration: 100uM -0.166 | [7]; compound concentration: 200uM -0.243 | [8]; compound concentration: 0.78uM 0.11 | [8]; compound concentration: 1.56uM -0.348 | [8]; compound concentration: 3.13uM -0.0607 | [8]; compound concentration: 6.25uM -0.153 | [8]; compound concentration: 12.5uM 0.0225 | [8]; compound concentration: 25uM -0.138 | [8]; compound concentration: 50uM 0.0154 | [8]; compound concentration: 100uM -0.107 | [8]; compound concentration: 200uM -0.288 | [9]; compound concentration: 50uM -0.0362 | [10]; compound concentration: 50uM -0.446 | [10]; compound concentration: 200uM -0.735
active: [9]; compound concentration: 200uM -1.5

UniProt Q70EL2
UniProt Q70EL2, sequence (Q70EL2 whole entry): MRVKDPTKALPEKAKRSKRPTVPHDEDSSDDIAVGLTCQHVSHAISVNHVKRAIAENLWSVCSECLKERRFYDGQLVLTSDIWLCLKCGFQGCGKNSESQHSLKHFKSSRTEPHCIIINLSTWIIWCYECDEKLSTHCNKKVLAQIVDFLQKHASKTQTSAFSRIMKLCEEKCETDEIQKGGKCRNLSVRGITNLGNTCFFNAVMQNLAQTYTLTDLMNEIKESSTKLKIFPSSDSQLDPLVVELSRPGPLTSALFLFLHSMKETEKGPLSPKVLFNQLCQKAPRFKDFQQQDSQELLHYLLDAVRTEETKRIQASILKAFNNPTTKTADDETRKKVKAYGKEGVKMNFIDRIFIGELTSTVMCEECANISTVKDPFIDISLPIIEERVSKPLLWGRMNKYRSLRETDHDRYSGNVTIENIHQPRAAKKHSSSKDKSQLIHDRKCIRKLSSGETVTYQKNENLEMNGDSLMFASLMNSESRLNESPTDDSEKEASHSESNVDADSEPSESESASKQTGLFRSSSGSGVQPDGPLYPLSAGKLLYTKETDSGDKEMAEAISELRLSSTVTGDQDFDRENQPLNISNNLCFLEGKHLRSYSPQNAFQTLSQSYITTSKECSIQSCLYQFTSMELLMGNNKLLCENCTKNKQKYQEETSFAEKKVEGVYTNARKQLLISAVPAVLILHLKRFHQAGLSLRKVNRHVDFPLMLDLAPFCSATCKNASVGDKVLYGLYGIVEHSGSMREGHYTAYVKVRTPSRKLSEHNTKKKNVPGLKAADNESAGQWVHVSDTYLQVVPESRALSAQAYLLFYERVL
inactive: [1]; compound concentration: 50uM -0.13 | [1]; compound concentration: 200uM -0.934 | [2]; compound concentration: 50uM -0.103 | [2]; compound concentration: 200uM -0.476 | [3]; compound concentration: 50uM 0.274 | [3]; compound concentration: 200uM -0.808 | [4]; compound concentration: 50uM 0.181 | [4]; compound concentration: 200uM -0.179 | [5]; compound concentration: 50uM 0.189 | [5]; compound concentration: 200uM -0.754 | [9]; compound concentration: 50uM -0.48 | [9]; compound concentration: 200uM -0.823 | [10]; compound concentration: 50uM -0.354 | [10]; compound concentration: 200uM -0.47

USP16 (UniProt Q9Y5T5)
UniProt Q9Y5T5, sequence (Q9Y5T5 whole entry, looked up): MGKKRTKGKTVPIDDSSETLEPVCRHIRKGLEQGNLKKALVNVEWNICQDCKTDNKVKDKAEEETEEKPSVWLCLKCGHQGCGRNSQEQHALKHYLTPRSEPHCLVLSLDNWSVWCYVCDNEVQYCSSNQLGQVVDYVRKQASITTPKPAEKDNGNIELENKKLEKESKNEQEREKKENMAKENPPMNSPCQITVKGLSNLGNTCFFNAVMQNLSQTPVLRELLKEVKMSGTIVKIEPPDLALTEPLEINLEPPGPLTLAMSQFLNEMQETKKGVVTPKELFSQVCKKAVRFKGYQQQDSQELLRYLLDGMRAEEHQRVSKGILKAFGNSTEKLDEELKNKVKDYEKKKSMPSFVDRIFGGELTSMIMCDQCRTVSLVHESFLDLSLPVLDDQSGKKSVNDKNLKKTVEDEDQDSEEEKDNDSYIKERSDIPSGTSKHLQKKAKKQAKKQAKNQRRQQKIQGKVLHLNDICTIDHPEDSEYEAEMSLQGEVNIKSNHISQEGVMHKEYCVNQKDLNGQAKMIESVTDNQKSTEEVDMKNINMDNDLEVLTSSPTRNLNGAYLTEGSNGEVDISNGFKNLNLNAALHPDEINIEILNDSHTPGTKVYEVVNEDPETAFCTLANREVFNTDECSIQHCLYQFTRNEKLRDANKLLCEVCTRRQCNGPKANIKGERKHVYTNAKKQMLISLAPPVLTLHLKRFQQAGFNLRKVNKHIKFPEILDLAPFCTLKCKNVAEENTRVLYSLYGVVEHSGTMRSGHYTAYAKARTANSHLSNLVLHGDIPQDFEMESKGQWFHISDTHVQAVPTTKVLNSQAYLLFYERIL
inactive: [1]; compound concentration: 50uM -0.0823 | [1]; compound concentration: 200uM -0.556 | [2]; compound concentration: 50uM -0.113 | [2]; compound concentration: 200uM -0.275 | [3]; compound concentration: 50uM 0.0401 | [3]; compound concentration: 200uM -0.748 | [4]; compound concentration: 50uM -0.209 | [4]; compound concentration: 200uM -0.00919 | [5]; compound concentration: 50uM -0.0288 | [5]; compound concentration: 200uM -0.558 | [6]; compound concentration: 0.78uM -0.182 | [6]; compound concentration: 1.56uM -0.165 | [6]; compound concentration: 3.13uM -0.0224 | [6]; compound concentration: 6.25uM -0.111 | [6]; compound concentration: 12.5uM -0.299 | [6]; compound concentration: 25uM -0.0714 | [6]; compound concentration: 50uM -0.0894 | [6]; compound concentration: 100uM -0.233 | [6]; compound concentration: 200uM -0.491 | [7]; compound concentration: 0.78uM -0.0997 | [7]; compound concentration: 1.56uM -0.0515 | [7]; compound concentration: 3.13uM -0.248 | [7]; compound concentration: 6.25uM -0.0769 | [7]; compound concentration: 12.5uM -0.00208 | [7]; compound concentration: 25uM -0.0915 | [7]; compound concentration: 50uM -0.387 | [7]; compound concentration: 100uM -0.167 | [7]; compound concentration: 200uM -0.479 | [8]; compound concentration: 0.78uM -0.177 | [8]; compound concentration: 1.56uM -0.318 | [8]; compound concentration: 3.13uM 0.0709 | [8]; compound concentration: 6.25uM -0.00683 | [8]; compound concentration: 12.5uM -0.0549 | [8]; compound concentration: 25uM 0.0133 | [8]; compound concentration: 50uM 0.0578 | [8]; compound concentration: 100uM -0.181 | [8]; compound concentration: 200uM -0.253 | [9]; compound concentration: 50uM -0.285 | [9]; compound concentration: 200uM -0.652 | [10]; compound concentration: 50uM -0.265 | [10]; compound concentration: 200uM -0.972
